L3MBTL1 inh: qHTS Assay for the Inhibitors of L3MBTL1; AlphaScreen L3MBTL1–H3K9me1 peptide binding; Potency, µM (top dose mostly 57.1 µM), without a hit: top-dose activity, negative = inhibition, actives largely listed as inhibitors; 230,000 tested, 0.66% active; AID 485360, 2010; also: potency is read from the fitted curve at half-maximal effect; % is scaled to controls: 0 for no effect and ±100 for the full control effect; nearly all actives have a fitted effect of over 60% in size
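Displacement of a biotinylated histone H3(1-15) peptide monomethylated at Lys9 (75 nM) from L3MBTL1 (50 nM) was measured by AlphaScreen after a 30 min room-temperature compound incubation; cefsulodin titration served as intraplate control.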
G9a block: qHTS Assay for Inhibitors of Histone Lysine Methyltransferase G9a | AID 504332, 2011 | Potency, µM (titrated, usually from 102 µM), for the others: top-dose activity, negative = inhibition, hits mostly inhibitors | G9a H3K9 monomethylation, AlphaScreen, 2 h | 350,000 tested, 8.8% active; also: potency is read from the fitted curve at half-maximal effect; % is scaled to controls: 0 for no effect and ±100 for the full control effect; nearly all actives have a fitted effect of over 75% in size
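Enzyme 20 nM + cpd, 15 min RT; add b-H3K9 pep 500 nM / SAM 20 uM; 2 h RT; anti-H3K9me1 Ab 0.5 ug/mL + SA donor / anti-rabbit acceptor beads 20 ug/mL each, 10 min; AlphaScreen read.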
PI5P4K alpha inh: qHTS for Inhibitors of phosphatidylinositol 5-phosphate 4-kinase (PI5P4K); Phosphatidylinositol 5-phosphate 4-kinase type-2 alpha (Homo sapiens), P48426; PI5P4Kalpha enzyme, ADP-Glo luminescence, 60 min; active compounds read low; max response, %; 330,000 tested, 1.2% active; active = max response of -50% or lower; inconclusive = between -30% and -50%; inactive = -30% or higher; also: value at the top dose of about 77 µM; % is scaled to controls: 0 for no effect and ±100 for the full control effect
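Reactions run in 0.038 M HEPES pH 7.4, 0.28 mM EGTA, 0.1% CHAPS and 5% DMSO, with PI5P4Kalpha, substrate, compound and 5 microM ATP final, one hour at room temperature. Readout is ADP-Glo luminescence.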
JMJD2A Tudor: qHTS Assay for Inhibitors of JMJD2A-Tudor Domain; AlphaScreen JMJD2A-Tudor / H3K4me3 peptide binding; Lysine-specific demethylase 4A (Homo sapiens), O75164; Potency, µM (highest dose often 114 µM), for the others: at the top dose activity change, negative = inhibition, usual class: inhibitors; 390,000 tested, 4.4% active; also: potency is read from the fitted curve at half-maximal effect; % is scaled to controls: 0 for no effect and ±100 for the full control effect; nearly all actives have a fitted effect of over 50% in size
Target sequence (O75164 whole entry, looked up, the tested form may be a part): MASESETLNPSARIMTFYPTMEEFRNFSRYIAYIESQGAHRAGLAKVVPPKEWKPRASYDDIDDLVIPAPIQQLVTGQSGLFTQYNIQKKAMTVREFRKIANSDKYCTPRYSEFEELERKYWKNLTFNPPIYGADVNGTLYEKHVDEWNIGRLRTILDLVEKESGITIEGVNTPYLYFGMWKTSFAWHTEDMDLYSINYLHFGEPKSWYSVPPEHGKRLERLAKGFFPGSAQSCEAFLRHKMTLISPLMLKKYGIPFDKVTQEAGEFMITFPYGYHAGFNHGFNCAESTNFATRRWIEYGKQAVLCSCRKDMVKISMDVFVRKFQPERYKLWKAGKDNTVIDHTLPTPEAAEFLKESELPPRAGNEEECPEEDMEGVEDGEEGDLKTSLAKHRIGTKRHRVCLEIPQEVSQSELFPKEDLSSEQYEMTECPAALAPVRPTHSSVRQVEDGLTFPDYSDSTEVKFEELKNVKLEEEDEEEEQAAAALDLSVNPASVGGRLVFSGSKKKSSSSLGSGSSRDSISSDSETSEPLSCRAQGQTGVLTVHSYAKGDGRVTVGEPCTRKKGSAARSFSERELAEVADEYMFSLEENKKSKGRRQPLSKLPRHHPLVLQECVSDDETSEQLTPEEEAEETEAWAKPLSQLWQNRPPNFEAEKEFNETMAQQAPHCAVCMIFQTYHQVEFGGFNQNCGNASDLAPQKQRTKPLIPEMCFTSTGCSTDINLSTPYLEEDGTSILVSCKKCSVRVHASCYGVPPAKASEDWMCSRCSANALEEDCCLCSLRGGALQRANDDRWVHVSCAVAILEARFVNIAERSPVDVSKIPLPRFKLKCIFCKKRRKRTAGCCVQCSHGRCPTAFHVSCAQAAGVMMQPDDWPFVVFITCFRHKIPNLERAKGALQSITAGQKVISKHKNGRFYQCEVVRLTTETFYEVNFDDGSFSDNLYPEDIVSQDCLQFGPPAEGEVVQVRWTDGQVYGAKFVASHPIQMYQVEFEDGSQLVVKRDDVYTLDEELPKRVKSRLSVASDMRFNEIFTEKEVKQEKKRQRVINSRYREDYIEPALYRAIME
BAZ2B block: qHTS Assay for Inhibitors of BAZ2B; Potency, µM (top dose mostly 114 µM), inactives show top-dose activity change, negative = inhibition, most hits filed as inhibitors; AlphaScreen BAZ2B-H3K14Ac peptide displacement; Bromodomain adjacent to zinc finger domain protein 2B (Homo sapiens), Q9UIF8; 360,000 tested, 4.4% active; also: potency is read from the fitted curve at half-maximal effect; % is scaled to controls: 0 for no effect and ±100 for the full control effect; nearly all actives have a fitted effect of over 60% in size
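AlphaScreen displacement: compounds (up to 110uM) incubated 30 min at room temperature with a preformed 50 nM BAZ2B/50 nM biotinylated H3K14Ac peptide complex in PBS pH 7.4 with Tween-20. Donor and acceptor beads at 10 ug/mL final added, 20 min light-protected before reading.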
HP1b chromo inh: HTS for Inhibitors of HP1-beta Chromodomain Interactions with Methylated Histone Tails. 390,000 tested, 0.56% active. AID 540317, 2011. Potency, µM (titrated, usually from 114 µM), without a hit: at the highest dose activity change, negative = inhibition, actives largely listed as inhibitors. AlphaScreen HP1-beta / biotin-H3K9me3 peptide binding; also: potency is read from the fitted curve at half-maximal effect; nearly all actives have a fitted effect of over 70% in size
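Compound inhibition of the preformed complex between 50 nM HP1-beta and 50 nM biotinylated H3K9me3 peptide was read by AlphaScreen. Buffer was PBS pH 7.4 with 0.01% Tween-20. Incubations ran 30 min at room temperature, with 10 ug/mL donor/acceptor beads.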
Starred values were filed as active, the others as inactive; ? = inconclusive; . = not tested or not shown; ! = a repeat was not active; [ ] = another dose, or the depositor's remark. An excerpt weighted towards active compounds, which were near 11% of everything screened. Unless noted, calls follow the shape of the dose curve; as a rule, active = well fitted inhibition curve with a large enough effect; inconclusive = small, poorly fitted or top-dose-only effect; inactive = no such curve, though single readings can be large or run the other way.

SMILES	L3MBTL1 inh	G9a block	PI5P4K alpha inh	JMJD2A Tudor	BAZ2B block	HP1b chromo inh
COc1cc2c(cc1OC)C1(CCCC1)CNC2c1ccc([N+](=O)[O-])cc1 (configuration not stated)	-27.0%	35.5µM*	4.8	-27.5%	?	-5.4%
CCCCN1C(=O)C(NC(=O)c2ccc(C(C)(C)C)cc2)(C(F)(F)F)C(C(=O)OC)=C1C (configuration not stated)	.	1.1%[59 µM]	.	-19.0%	-19.1%	7.4%
COc1cccc(-c2nnc(-c3ccco3)o2)c1	-2.1%	-8.3%	-29.2	50.1µM*	5.1%	-1.5%
CO[C@]1(NC(=O)C(C(=O)O)c2ccc(O)cc2)C(=O)N2C(C(=O)O)=C(CSc3nnnn3C)COC21 (some centres not stated)	.	-22.5%[2.33 µM]	.	.	.	.
O=C(N/C(=C\c1ccco1)C(=O)N1CCCC1)c1ccccc1	.	39.8µM*	-12.8	-5.6%	-2.4%	12.9%
CCCC(=O)Nc1nc(C)c(-c2csc(Nc3ccccc3C)n2)s1	-4.0%	11.2µM*	-0.5	?	?	-3.3%
O=[N+]([O-])c1ccc(S(=O)(=O)N(CCCN2CCOCC2)Cc2cccs2)cc1	.	35.5µM*	0.4	79.4µM*	50.1µM*	7.0%
S=C(NCc1ccccc1)NCc1cccc(Cl)c1	.	41.7%	-1.2	4.1%	2.7%	35.4%
CCC1(C)Cc2[nH]c(=O)c(C#N)cc2CO1 (configuration not stated)	.	-31.8%	-0.6	0.0%	11.4%	-5.7%
O=C(NCc1ccc(Cl)cc1)N1CCc2ccccc2C1	.	26.8%	1.3	0.7%	5.3%	31.6%
CCC(c1c(C)[nH]oc1=O)c1c(C)[nH]oc1=O	-2.2%	?	-2.2	25.1µM*	-96.7%	-3.8%
Cc1ccc(C(=O)NCc2n[nH]c(=S)n2-c2ccccc2)cc1[N+](=O)[O-]	.	10µM*	0.0	14.1µM*	-23.3%	-1.7%
O=C(CN1C(=O)COc2ccc(S(=O)(=O)NC3CCCC3)cc21)NCc1ccc(Cl)cc1	.	-0.7%[59 µM]	.	-6.6%	1.8%	15.9%
Cc1ccc(NC(=O)CSc2nnc(-c3cccnc3)o2)c(C)c1	-4.1%	44.7µM*	15.3	-13.5%	2.9%	32.6%
Cc1ccc2nc(N3C(=O)C(O)=C(C(=O)c4ccco4)C3c3cccs3)sc2c1 (configuration not stated)	-14.1%	25.1µM*	.	17.8µM*	44.7µM*	-21.4%
CC(C)(C)c1ccc(OCc2ccc(C(=O)N/N=C/c3ccc(O)c(O)c3)cc2)cc1	-6.6%	?	-27.4	?	31.6µM*	?
CCCCNc1cc(NC2CCCCC2)c2c3c(onc13)-c1ccccc1C2=O	.	2µM*	.	10µM*	1.78µM*	?
Cc1ccc(NC(=O)CC2Sc3ccccc3NC2=O)c(Br)c1 (configuration not stated)	.	-42.6%[59 µM]	.	-6.6%	0.2%	26.1%
CCN(CC)c1ccc(/C=N/Nc2cccc(C)c2)c(O)c1	-27.7%	1.41µM*	-1.6	39.8µM*	50.1µM*	17.8µM*
O=[N+]([O-])c1cccc(S(=O)(=O)N/N=C\c2ccc3c(c2)OCO3)c1	.	-11.8%	-4.2	-15.9%	-34.2%	28.0%
CC1CC2=C(NC(=S)NC2c2ccc(F)cc2)/C(=C/c2ccc(F)cc2)C1 (configuration not stated)	-14.9%	25.1µM*	.	-33.1%	?	-11.7%
CCSc1ccc2c(c1)N(CCCN1CCN(C)CC1)c1ccccc1S2	-20.7%	14.1µM*	20.5	39.8µM*	35.5µM*	?
C#CCOCCOCCOCCNc1nc(N2CCOCC2)nc(N2CCN(C(=O)[C@H]([C@@H](C)CC)n3cc([C@@H](N)CC(C)C)nn3)CC2)n1	9.6%	11.4%[12.7 µM]	-1.2	-18.7%	-9.0%	30.7%
O=S(=O)([O-])CCC[n+]1c(/C=C\Nc2ccccc2)oc2ccc(-c3ccccc3)cc21	?	-35.5%	.	.	79.4µM*	.
Nc1ccccc1SCC(=O)Nc1ccc2c(c1)OCCO2	.	28.2µM*	0.2	-5.6%	-18.8%	23.2%
SMILES	L3MBTL1 inh	G9a block	PI5P4K alpha inh	JMJD2A Tudor	BAZ2B block	HP1b chromo inh
Cn1c(=O)n(C)c2cc(NS(=O)(=O)c3ccc(C(C)(C)C)cc3)c(NCc3ccccc3)cc21	.	14.1µM*	.	22.4µM*	39.8µM*	?
CCNc1nc(Cl)nc(-c2cn(-c3ccccc3)c3ccccc23)n1	-24.3%	70.8µM*	-8.3	-9.2%	12.6%	41.0%
O=C(Nc1ccc(Br)cc1)c1ccc2ncsc2c1	.	44.7µM*	-20.6	-7.8%	-2.4%	14.5%
COc1ccc(N2CCN(C(=O)/C=C/c3ccco3)CC2)cc1	?	31.6µM*	-0.7	-25.5%	-29.8%	18.1%
O=C(O)c1cccc2cccnc12	.	2.4%[59 µM]	-4.1	-2.7%[11.4 µM]	?	-11.8%
O=S(=O)(c1cccc(F)c1)N1CCN(S(=O)(=O)c2ccc3c(c2)OCCO3)CC1	.	.	.	-19.2%	.	.
COc1cc(C2CC(=O)c3c(ccc4ccccc34)N2)ccc1O (configuration not stated)	3.5%	11.2µM*	-5.6	-16.9%	-22.7%	5.2%
CCC(=O)N1CCc2cc(CNS(=O)(=O)c3ccc(NC(=O)CC(C)C)cc3)ccc21	.	10.7%[59 µM]	.	2.9%	5.9%	27.0%[57 µM]
COc1ccc(OCCCN(C)Cc2ccccc2)cc1	-3.9%	12.6µM*	-2.9	25.1µM*	?	?
CCOc1ccc(NC(=O)C(C)N2C(=O)c3ccccc3S2(=O)=O)cc1 (configuration not stated)	-6.5%	-4.3%	6.4	-11.0%	10.9%	36.9%
O=[N+]([O-])c1cc2no[n+]([O-])c2cc1N1CCCCC1	.	.	-79.6*	44.7µM*	.	14.1µM*
COc1ccc(NC2=C(Cl)C(=O)N(c3ccccc3)C2=O)c(OC)c1	-20.6%	?	6.1	?	-15.1%	13.7%
CCn1c(C)c(C)c2cc(C(=O)NCc3ccc(N(C)C)cc3)ccc21	.	12.6µM*	.	22.4µM*	22.4µM*	?
O=C(O)c1ccc(N/N=C/c2ccc(-c3cccc(Cl)c3)o2)cc1	.	?	-1.6	-24.3%[11.4 µM]	?	16.4%
CN(C(=O)Cc1ccccc1OC(=O)c1ccccc1)c1ccccc1I	.	.	.	-8.3%	.	23.1%
COc1cc2c(cc1OC)C(c1ccc(F)cc1)N(c1ccccc1)C(=O)C2 (configuration not stated)	.	-33.0%[59 µM]	.	-15.6%	-11.0%	19.6%
CCS(=O)(=O)N1CCN(CC2CC3C=CC2C3)CC1 (configuration not stated)	.	11.2µM*	.	1.26µM*	50.1µM*	?
CCn1c(/C=C2\C(=O)N(C)c3ccccc32)nc2ccccc2c1=O	-3.0%	-15.9%[59 µM]	0.9	?	56.2µM*	-12.4%

High-throughput results: PubChem, National Center for Advancing Translational Sciences (NCATS)
